SMILES strings stand for the structures. Out of some 69,000 compounds screened, about 8,600 (12%) showed an effect of 50% or more. The entries come from a sample that favours strong results as a whole.

In this assay the test system is Plasmodium berghei. As to the kind of experiment: Screen against P. berghei liver stage (PbLuc), transformed with Luciferase, at 10uM. Type of assay: functional, HepG2. To be noted: tested at 10 uM.
Turning to `CN1CCO[C@@H]2CN(S(=O)(=O)c3ccccc3)C[C@@H]2C1`, the INHIBITION is 25.6%.

Turning to `COCc1noc(CCC(=O)c2ccc3c(c2)OCCO3)n1`, the INHIBITION turned out to be -41.4%.

Turning to `OCC1(Cc2ccc(Cl)cc2)CCN(Cc2ccccc2O)CC1`, the INHIBITION is given as 14.6%.

On to `N#Cc1cn[nH]c1NCc1cc(Br)ccc1O`, for which the INHIBITION was 27.5%.

Regarding `CCN(CC)C(=O)Cn1ccc2cc(NC(=O)C3CC3)ccc21`, the INHIBITION was found to be 52.7%.

With `CC(C)CCC(=O)NCC(=O)N1CCCCCC1c1ccco1` (stereo not given), the INHIBITION is listed as 19.3%.

`CC(C)c1noc(CN(Cc2ccc(F)cc2)C2CC2)n1`: the INHIBITION is listed as 82.4%.

`COc1c(CNC2CCOc3c(Cl)cccc32)c(C(C)C)nn1C` (stereo not given): the INHIBITION stood at -69%.

Consider `Cc1occc1C(=O)N1CCC2(CC1)CN(Cc1nccs1)CCO2`, for which the INHIBITION came out at 30.3%.

With `CCOCCN1CCN(CC(O)c2ccc(C(F)(F)F)cc2)CC1` (stereo not given), the INHIBITION came out at 24%.

Consider `O=C1NCCCc2[nH]c(C3CCCN(C(=O)C4CC4)C3)nc21` (stereo not given), for which the INHIBITION amounted to 26.8%.

Consider `CCc1nnc(Nc2cccc(C3CCN(C(=O)CO)CC3)n2)s1`, for which the INHIBITION is given as 11.1%.

As for `Cc1nccn1CCCn1cncc1-c1ccc2c(c1)CC(C)N2C` (stereo not given), the INHIBITION came out at 62.4%.

On to `Cn1c(Cn2ccnc2)nnc1C1CCN(C(=O)c2ccncc2)CC1`, for which the INHIBITION is listed as -22.1%.

As for `Cn1ccc(C(=O)N2CCC(Cc3ccc4ncccc4c3)CC2)n1`, the INHIBITION is recorded as 28.1%.

Regarding `Cc1noc(C)c1CN(C)Cc1csc(-c2ccc(C(C)C)cc2)n1`, the INHIBITION was 91.1%.

`COCCNC(=O)C(C)N1CCN(C)CC1` (stereo not given): the INHIBITION was 4.41%.

Regarding `OCCNc1nccc(-c2c[nH]nc2-c2cccnc2)n1`, the INHIBITION turned out to be 15.9%.

Turning to `CCc1c(C(=O)N2CCN(C)[C@@H]3CS(=O)(=O)C[C@@H]32)[nH]c2ccccc12`, the INHIBITION amounted to 60.1%.

As to `Cc1nnc(SCC(=O)NCc2ccc3c(c2)CCC(=O)N3)s1`, the INHIBITION amounted to 72.3%.

Turning to `Cc1cc(C)c(C(=O)N2CCOC(CCN(C)C)C2)o1` (stereo not given), the INHIBITION is -5.12%.

Take `O=C(c1ccccn1)N1CCOC2(COCCN(Cc3cc[nH]n3)C2)C1` (stereo not given): the INHIBITION was found to be -95.7%.

As to `COCCOc1ccc(CNc2cnc3ccccc3n2)cn1`, the INHIBITION is -43%.

Regarding `CN(C)c1ncnc2c1CCN(CC1CCCC1)CC2`, the INHIBITION is 38.1%.

On to `Cn1ccnc1CN1CCN2C[C@H](Oc3cccc(F)c3)C[C@H]2C1`, for which the INHIBITION was found to be 38.5%.

With `NC(=O)c1cc(C2CCCN(C(=O)CCc3ccsc3)C2)n[nH]1` (stereo not given), the INHIBITION stood at 56.6%.

Consider `O=C(NC1CCc2ccccc2C1)C1CCN(Cc2ccco2)CC1` (stereo not given), for which the INHIBITION turned out to be 31%.

With `CCOCCNC(=O)c1ccn(S(=O)(=O)c2ccc(C)cc2)c1`, the INHIBITION turned out to be 13.5%.

For `Cc1cnc(-c2nc(C3CCN(C(=O)Cc4ccsc4)CC3)no2)cn1`, the INHIBITION is on record as 2.71%.

Regarding `Cc1ccnc(NCc2cn3nc(C)sc3n2)n1`, the INHIBITION worked out at 65.2%.

Regarding `CCCc1nc(CN2CCOC(Cn3cncn3)C2)cs1` (stereo not given), the INHIBITION was 5.9%.

Regarding `O=C(NCc1ccco1)[C@@]12CCO[C@@H]1CCN(c1ncccn1)C2`, the INHIBITION is recorded as 27.6%.

As for `COCCOCCNC(=O)c1cccc(Cn2nc(C)cc2C)c1`, the INHIBITION came to 26.6%.

As to `CN(CCOc1ccc(C#N)cc1)CC1CCS(=O)(=O)C1` (stereo not given), the INHIBITION turned out to be 22.6%.

For the molecule `CC1COCCN1Cc1nc(Cc2ccccc2)no1` (stereo not given), the INHIBITION stood at 54.4%.

In the case of `COCC(=O)N1CCN(c2cc(C)nc(C3CCCN3C(C)=O)c2)CC1` (stereo not given), the INHIBITION is reported as 32.3%.

Turning to `COCCCNC(=O)CCn1ncc2c(Cl)cccc21`, the INHIBITION came out at 20.9%.

As for `N#Cc1ccc(NC2CCN(CC(F)F)CC2)c(F)c1`, the INHIBITION is 8.53%.

With `Cc1cc(CNc2ccc(-c3nc(C4CC4)no3)cn2)no1`, the INHIBITION was -28.3%.

In the case of `COc1ccccc1CNc1c(N2CCN(C(C)=O)CC2)c(=O)c1=O`, the INHIBITION was determined as -19.2%.

Turning to `O=C(CCC1CCN(C2CCSCC2)CC1)NCC1CCCO1` (stereo not given), the INHIBITION was 42.1%.

For `COc1ccccc1OC1(C(=O)O)CCN(c2ccccn2)CC1`, the INHIBITION worked out at 40.5%.

As for `CCCc1cc(CNC2CCN(c3nc(C)cc(C)n3)CC2)on1`, the INHIBITION turned out to be 35.2%.

For the molecule `COc1ccnc(CN2CCCC(CCc3ccccc3)C2)c1OC` (stereo not given), the INHIBITION is listed as 75.7%.

Regarding `Cc1cc(N2CCCC2c2nc(C)cc(CCC(=O)O)n2)ncn1` (stereo not given), the INHIBITION is reported as 9.93%.

For the molecule `CC(C)[C@H](N)C(=O)N1CCSc2ccccc2C1`, the INHIBITION came out at -20.5%.

For `CCCc1cncnc1N1CCC(NCc2ccc(O)cc2)CC1`, the INHIBITION worked out at 29.9%.

Consider `CCC(=O)N1CCC1c1cc(NC2CCCC2)nc(C)n1` (stereo not given), for which the INHIBITION came out at 14.5%.

As for `COc1ccc(CNc2cnn(CC(F)F)c2)cc1`, the INHIBITION worked out at 64.9%.

For the molecule `Cn1cnnc1C1CCN(C(=O)c2cc3c(s2)CCC3)CC1`, the INHIBITION stood at 9.14%.

As for `CCOC(=O)N1CC(=O)N(Cc2ccc(OC)cc2)CC(O)C1` (stereo not given), the INHIBITION is reported as 68.4%.

Consider `COc1ccc(OCc2cc(C(=O)N3C[C@@H](C)O[C@@H](C)C3)n[nH]2)c(Cl)c1`, for which the INHIBITION came out at 44.2%.

Take `Cc1ocnc1C(=O)N(C)[C@@H]1CC[C@@H](n2ccnc2C)[C@@H]1O`: the INHIBITION was determined as 45.9%.

Consider `c1ccc(O[C@H]2COCCN(Cc3c[nH]c4ccccc34)C2)cc1`, for which the INHIBITION is -41.9%.

As to `O=C(NC1CC2(CCN(CCO)CC2)Oc2ccccc21)c1csnn1` (stereo not given), the INHIBITION is 34.9%.

Consider `Cc1cc(C)n(-c2ccc3nnc(C)n3n2)n1`, for which the INHIBITION came to -14.9%.

Consider `O=C(NCC1(O)CCc2ccccc2C1)c1cccs1` (stereo not given), for which the INHIBITION is reported as 36.3%.

In the case of `Cc1nnc(CN2CCC3(CCC(=O)N(C4CCC(O)CC4)C3)CC2)o1` (stereo not given), the INHIBITION turned out to be 26%.

Consider `Cc1ncccc1CNC1CCCN(Cc2noc(C3CC3)n2)C1` (stereo not given), for which the INHIBITION is reported as 46.2%.

Regarding `Cc1cc(=O)n2ncnc2n1CC(O)c1ccccc1Cl` (stereo not given), the INHIBITION is reported as 2.37%.

As for `O=S(=O)(NCCc1ccccc1C(F)(F)F)N1CCOCC1`, the INHIBITION is 24.3%.

In the case of `Cc1noc(C)c1CN(Cc1ccccc1)C(C)C`, the INHIBITION is given as 60.2%.

Turning to `CNS(=O)(=O)c1cccc(C(C)NCc2ccsc2)c1` (stereo not given), the INHIBITION amounted to 36.3%.

Consider `O=C(CCc1ccsc1)NCC1CCN(C2CC2)C1` (stereo not given), for which the INHIBITION is reported as 22.8%.

As to `COCCN(Cc1ccoc1)S(=O)(=O)c1ccc(F)c(Cl)c1`, the INHIBITION is recorded as -31.7%.

Take `N#Cc1ccc(NCCCOCC2CCCO2)c(F)c1` (stereo not given): the INHIBITION is 6.02%.

Take `CN(C)c1nc(N)nc(CN2CCCC2c2cccs2)n1` (stereo not given): the INHIBITION stood at 70%.

As for `Cc1cccc(NC2CCc3c2[nH]c(=O)n(C2CCCCC2)c3=O)c1C` (stereo not given), the INHIBITION worked out at 84%.

`COCCNCc1cc2ccc(C)c(C)c2[nH]c1=O`: the INHIBITION was 1.475%.

For the molecule `CS(=O)(=O)N1CC2(CCN(C3CCCCC3)CC2)Cc2ccccc21`, the INHIBITION was 32.5%.

`CN1CCN(C[C@H]2OC[C@@H]3CCN(Cc4ccsc4)C[C@@H]32)CC1`: the INHIBITION is given as 22.4%.

With `COc1ccc(OC2CCN(C(=O)CCc3n[nH]c(C)n3)CC2)cc1`, the INHIBITION is on record as -4.23%.

With `Cc1cnn(CCNCC(=O)N(C)C(C)c2ccccc2)c1` (stereo not given), the INHIBITION is listed as 19.7%.

As for `CC1(CO)COC(Cc2ccc(Cl)cc2)=N1` (stereo not given), the INHIBITION is given as 0.29%.

With `Cc1nc(N2CCC3(CCCNC3=O)C2)nc2c1CCCC2` (stereo not given), the INHIBITION is reported as 47.5%.

(Values after ChEMBL document CHEMBL4513216, “Probing the Open Global Health Chemical Diversity Library for Multistage-Active Starting Points for Next-Generation Antimalarials” (ACS Infect Dis, 2020).)
